Reference: PubChem BioAssay AID1159580 (chemical genetic matrix, 2015)
About 2,000 (36%) of roughly 5,500 compounds were called active. Inconclusive results (about 18%) are left out. Cut-off read from the data, not from the text of the source: active = normalized growth mostly below about 0.91 (no sharp cut-off); inconclusive = no clear call, values can overlap the other calls; inactive = mostly above about 0.92. This is one part of the list.

Test: chemical genetic growth profiling, strain panel (AID 1159580);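 note: tested at 20 µM; growth read once vehicle control cultures reached saturation at 30 °C; 1 = growth at the plate median or of vehicle wells; lower values mean less growth of the strain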
Details: S. cerevisiae deletion strains, growth OD
[1] = locus YCL061C, strain MRC1, active compounds read low
[2] = locus YHR030C, strain SLT2, active compounds read low
[3] = locus YJL187C, strain SWE1, active compounds read low
[4] = locus YAL021C, strain ccr4, active compounds read low
[5] = locus YAL026C, strain drs2, active compounds read low
[6] = locus YAL030W, strain snc1, active compounds read low
[7] = locus YBL061C, strain skt5, active compounds read low
[8] = locus YBR009C, strain hhf1, active compounds read low
[9] = locus YBR023C, strain chs3, active compounds read low
[10] = locus YBR171W, strain sec66, active compounds read low
[11] = locus YBR231C, strain swc5, active compounds read low
[12] = locus YBR279W, strain paf1, active compounds read low
[13] = locus YCL011C, strain gbp2, active compounds read low
[14] = locus YCL016C, strain dcc1, active compounds read low
[15] = locus YCL069W, strain vba3, active compounds read low
[16] = locus YCR088W, strain abp1, active compounds read low
[17] = locus YDL005C, strain med2, active compounds read low
[18] = locus YDL040C, strain nat1, active compounds read low
[19] = locus YDR001C, strain nth1, active compounds read low
[20] = locus YDR069C, strain doa4, active compounds read low
[21] = locus YDR137W, strain rgp1, active compounds read low
[22] = locus YDR159W, strain sac3, active compounds read low
[23] = locus YDR297W, strain sur2, active compounds read low
[24] = locus YDR335W, strain msn5, active compounds read low
[25] = locus YDR392W, strain spt3, active compounds read low
[26] = locus YEL003W, strain gim4, active compounds read low
[27] = locus YEL037C, strain rad23, active compounds read low
[28] = locus YEL061C, strain CIN8 (second series), active compounds read low
[29] = locus YER015W, strain faa2, active compounds read low
[30] = locus YER016W, strain bim1, active compounds read low
[31] = locus YER111C, strain swi4, active compounds read low
[32] = locus YER155C, strain BEM2 (second series), active compounds read low
[33] = locus YFR010W, strain ubp6, active compounds read low
[34] = locus YGL167C, strain pmr1, active compounds read low
[35] = locus YGL173C, strain kem1, active compounds read low
[36] = locus YGL227W, strain vid30, active compounds read low
[37] = locus YGL240W, strain doc1, active compounds read low
[38] = locus YGL253W, strain hxk2, active compounds read low
[39] = locus YHR013C, strain ard1, active compounds read low
[40] = locus YHR027C, strain rpn1, active compounds read low
[41] = locus YHR142W, strain chs7, active compounds read low
[42] = locus YJL092W, strain hpr5, active compounds read low
[43] = locus YJL095W, strain BCK1 (second series), active compounds read low
[44] = locus YJL115W, strain asf1, active compounds read low
[45] = locus YJL129C, strain trk1, active compounds read low
[46] = locus YJL154C, strain vps35, active compounds read low
[47] = locus YJL164C, strain tpk1, active compounds read low
[48] = locus YJL166W, strain qcr8, active compounds read low
[49] = locus YKL160W, strain elf1, active compounds read low
[50] = locus YKR026C, strain gcn3, active compounds read low
[51] = locus YKR091W, strain srl3, active compounds read low
[52] = locus YLL001W, strain dnm1, active compounds read low
[53] = locus YLL026W, active compounds read low
[54] = locus YLL041C, strain sdh2, active compounds read low
[55] = locus YLR027C, strain aat2, active compounds read low
[56] = locus YLR221C, strain rsa3, active compounds read low
[57] = locus YLR258W, strain gsy2, active compounds read low
[58] = locus YLR262C, strain YPT6 (second series), active compounds read low
[59] = locus YLR320W, strain mms22, active compounds read low
[60] = locus YLR342W, strain FKS1, active compounds read low
[61] = locus YLR357W, strain rsc2, active compounds read low
[62] = locus YLR370C, strain arc18, active compounds read low
[63] = locus YLR384C, strain iki3, active compounds read low
[64] = locus YML120C, strain ndi1, active compounds read low
[65] = locus YMR058W, strain fet3, active compounds read low
[66] = locus YMR125W, strain sto1, active compounds read low
[67] = locus YMR129W, active compounds read low
[68] = locus YMR205C, strain PFK2, active compounds read low
[69] = locus YMR231W, strain pep5, active compounds read low
[70] = locus YNL071W, strain lat1, active compounds read low
[71] = locus YNL209W, strain ssb2, active compounds read low
[72] = locus YNL248C, strain rpa49, active compounds read low
[73] = locus YNL322C, strain KRE1 (second series), active compounds read low
[74] = locus YNR049C, strain mso1, active compounds read low
[75] = locus YOR001W, strain rrp6, active compounds read low
[76] = locus YOR070C, strain gyp1, active compounds read low
[77] = locus YOR080W, strain dia2, active compounds read low
[78] = locus YOR083W, strain WHI5, active compounds read low
[79] = locus YOR106W, strain vam3, active compounds read low
[80] = locus YOR265W, strain rbl2, active compounds read low
[81] = locus YOR270C, strain vph1, active compounds read low
[82] = locus YOR290C, strain snf2, active compounds read low
[83] = locus YPL051W, strain arl3, active compounds read low
[84] = locus YPL078C, strain atp4, active compounds read low
[85] = locus YPL106C, strain sse1, active compounds read low
[86] = locus YPL240C, strain hsp82, active compounds read low

Measured: normalized growth

Cc1nc(N)ncc1Sc1ccccc1
inactive: locus YAL013W, strain DEP1, active compounds read low 0.995 | locus YBR229C, strain ROT2, active compounds read low 0.989 | [1] 0.963 | locus YDL101C, strain DUN1, active compounds read low 0.98 | locus YDR150W, strain NUM1, active compounds read low 1 | locus YEL061C, strain CIN8, active compounds read low 0.977 | locus YGR078C, strain PAC10, active compounds read low 0.986 | [2] 0.899 | locus YHR087W, strain rtc3, active compounds read low 0.996 | [3] 0.981 | locus YJR043C, strain POL32, active compounds read low 0.991 | locus YJR075W, strain HOC1, active compounds read low 0.934 | locus YLR058C, strain SHM2 (second series), active compounds read low 0.987 | locus YLR085C, strain ARP6, active compounds read low 1.01 | locus YLR262C, strain YPT6, active compounds read low 0.822 | locus YML094W, strain GIM5, active compounds read low 0.964 | locus YMR219W, strain ESC1, active compounds read low 0.99 | locus YMR263W, strain SAP30, active compounds read low 0.966 | locus YNL153C, strain GIM3, active compounds read low 0.961 | locus YNL298W, strain CLA4 (second series), active compounds read low 0.961 | locus YNL322C, strain KRE1, active compounds read low 0.982 | locus YNR030W, strain Alg12, active compounds read low 0.963 | locus YOL006C, strain TOP1, active compounds read low 0.911 | locus YPL055C, strain LGE1, active compounds read low 0.928 | locus YPL241C, strain CIN2, active compounds read low 1.04 | locus YPR135W, strain CTF4, active compounds read low 0.907
active: locus YLR039C, strain RIC1, active compounds read low 0.758

C=CCCCCCCCCCCCc1ccco1
active: [5] 0.869 | [7] 0.896 | [8] 0.659 | [9] 0.905 | [11] 0.873 | [12] 0.873 | [13] 0.803 | [14] 0.861 | [15] 0.848 | [16] 0.916 | [21] 0.629 | [22] 0.854 | [23] 0.878 | [24] 0.84 | [25] 0.0917 | [26] 0.884 | [28] 0.52 | [29] 0.913 | [30] 0.814 | [32] 0.309 | [35] 0.868 | [36] 0.766 | [37] 0.869 | [38] 0.82 | [39] 0.613 | [41] 0.53 | [43] 0.587 | locus YJL095W, strain BCK1, active compounds read low 0.877 | [47] 0.819 | [48] 0.589 | [49] 0.732 | [52] 0.885 | [55] 0.727 | locus YLR113W, strain HOG1, active compounds read low 0.832 | [56] 0.66 | [57] 0.861 | [58] 0.582 | [59] 0.621 | [60] 0.858 | [65] 0.692 | [66] 0.807 | [68] 0.719 | [70] 0.253 | [72] 0.879 | [76] 0.833 | [78] 0.863 | [79] 0.819 | locus YOR231W, strain MKK1, active compounds read low 0.856 | [81] 0.626 | [83] 0.754 | [84] 0.79 | [86] 0.847
inactive: [4] 0.981 | [6] 0.939 | [10] 0.995 | [17] 0.979 | [18] 0.999 | [19] 1.01 | [20] 0.94 | locus YDR195W, strain ref2 0.939 | [27] 0.995 | [31] 0.975 | [33] 0.921 | [34] 1.01 | [40] 0.937 | [2] 0.87 | locus YHR079C, strain IRE1, active compounds read low 0.858 | [42] 0.933 | [44] 0.984 | [45] 0.877 | [46] 1.01 | locus YJR066W, strain TOR1, active compounds read low 0.925 | [50] 0.986 | [51] 0.996 | [53] 0.935 | [54] 0.968 | [61] 0.967 | [62] 0.966 | [63] 0.967 | [64] 0.934 | [67] 0.976 | [69] 0.997 | locus YNL183C, strain NPR1, active compounds read low 0.869 | [71] 0.945 | [73] 0.976 | [74] 0.994 | [75] 0.954 | [77] 0.99 | [80] 0.976 | [82] 0.909 | [85] 0.96 | locus YPL256C, strain CLN2, active compounds read low 0.856

C#CCCCCCCCCCCCc1ccco1
inactive: [4] 1.02 | [5] 0.98 | [6] 0.997 | [7] 0.999 | [8] 0.954 | [9] 0.994 | [10] 0.997 | [11] 0.995 | [12] 1 | [13] 0.983 | [14] 0.999 | [1] 1 | [15] 0.995 | [16] 0.992 | [17] 0.991 | [18] 0.987 | [19] 0.99 | [20] 0.983 | [21] 0.993 | [22] 0.958 | locus YDR195W, strain ref2 0.99 | [23] 1 | locus YDR334W, strain swr1, active compounds read low 0.999 | [24] 0.989 | [26] 1.01 | [27] 1.01 | [28] 1 | [29] 0.992 | [30] 0.988 | [31] 0.972 | [33] 0.996 | [34] 0.999 | [35] 0.989 | [36] 0.991 | [37] 0.995 | [38] 0.989 | [39] 0.869 | [40] 1 | [41] 0.971 | [42] 0.989 | [43] 0.997 | [44] 0.987 | [45] 0.968 | [46] 1.01 | [47] 0.973 | [48] 0.947 | [3] 1 | [49] 0.985 | [50] 0.964 | [51] 0.993 | [52] 0.981 | [53] 0.982 | [54] 1 | [55] 0.985 | [56] 0.975 | [57] 0.99 | [58] 0.917 | [59] 0.932 | [60] 0.989 | [61] 0.975 | [62] 0.998 | [63] 0.987 | [64] 1 | [65] 0.987 | [66] 0.958 | [67] 0.998 | [68] 0.938 | [69] 0.993 | [71] 0.998 | [72] 0.982 | [73] 0.983 | [74] 0.996 | [75] 1 | [76] 1.01 | [77] 0.993 | [78] 0.985 | [79] 0.949 | [80] 1 | [81] 0.962 | [82] 0.975 | [83] 0.988 | [84] 0.991 | [85] 1.04 | [86] 1
active: [25] 0.603 | [32] 0.849 | [70] 0.877
